Only a sample is shown.
aSyn UTR act: Activators working through SNCA 5'UTR binding (MLPCN); alpha-synuclein 5'UTR reporter, activators screen; activity score, % (tested at 7.5 µM), hits read low; hit rate 7.1% among 300,000; in the data active means activity score below about -60%
* marks the source's active call; other numbers are inactive results.

SMILES	aSyn UTR act
O=C(NNC(=S)Nc1ccc(F)cc1)c1ccccc1OC(F)F	-63*
CCOC(=O)c1sc(NC(=O)Nc2ccccc2Cl)cc1C	-95*
Cc1cccc(CSc2cn(CC(=O)N3CCOCC3)c3ccccc23)c1	-130*
CC(=O)NC(=S)Nc1sc2c(c1C#N)CCCCC2	-120*
S=C1SCN(Cc2cccnc2)CN1Cc1cccnc1	-86*
CN(C)c1cccc(C(=O)NC2CCCCCC2)c1	-118*
Cc1ccc(C(=O)Nc2cccc(-c3ccc(N4CCOCC4)nn3)c2)cc1[N+](=O)[O-]	-76*
O=c1c2c(nc3cc(-c4ccc(Cl)cc4)[nH]n13)CCS2	-132*
O=C(/C=C/c1ccccc1Cl)NC1CCCCC1	-119*
O=C(NC(=S)Nc1ccccn1)c1ccco1	-173*
Cn1cc(C(=O)Nc2ccc3c(c2)CCC3)cn1	-105*
Nc1c(Cl)cc(C2=NCCn3c2c2ccc([N+](=O)[O-])cc2[n+]3[O-])cc1Cl	61
Cc1ccc2oc(C(=O)Nc3nonc3C)c(C)c2c1	-106*
COc1cc(C)nc(N2CCCC(C(=O)NC3CCC(C)CC3)C2)n1 (stereo not drawn)	-146*
Cc1cccc(NC(=O)c2ccc(CN3CCN(Cc4ccccc4)CC3)cc2)c1	-77*
CCC(=O)Nc1nc2cc(OC)ccc2s1	-107*
Cc1cccc(NC(=O)Cn2nnc3ccccc32)c1	-104*
CC1CCc2c(C(=O)Nc3nccs3)csc2C1 (stereo not drawn)	-151*
COc1ccc2c(c1)O[C@@H](c1cccc(C(F)(F)F)c1)[C@H](O)C2=O	62
O=C(Nc1cccc(-c2nnc(-c3ccccc3)o2)c1)C1CC1	-89*
Cc1ccc(-c2cnn(-c3ccccc3)c2N)cc1	-69*
Cc1cc(C)c(C#N)c(SCC(=O)Nc2ccccc2C(N)=O)n1	-64*
COc1cc(-c2nc(-c3ccccn3)no2)cc(OC)c1OC	-163*
N#C/C(=N\Nc1cccc(C(F)(F)F)c1)C(=O)c1ccsc1	-109*
Cc1ccc2nc(-c3cccnc3SCC(=O)N3c4ccccc4CC3C)[nH]c2c1 (stereo not drawn)	-80*
SMILES	aSyn UTR act
CCOc1ccc2nc(N3CCOCC3)nc(C)c2c1	-178*
Cc1cc(Cl)ccc1OCCCC(=O)N1CCOCC1	-95*
CCCC(=O)c1ccc(N2CCCCCC2)c(F)c1	-137*
CCOC(=O)C1(Cc2cccc(Cl)c2)CCCN(C(=O)CN2C(=O)CSC2=O)C1 (stereo not drawn)	-75*
COc1cccc(Nc2nnc(SCc3nc4ccccc4s3)s2)c1	-208*
CCCCc1nc2cc(C(=O)N3CCCC(COC)C3)ccc2o1 (stereo not drawn)	-86*
Cc1c2ccccc2nc2c(F)c(N(C)C)c(F)c(F)c12	-78*
CCOc1cccc(OCCn2cnc3ccccc3c2=O)c1	-79*
Cc1ccc(Nc2nc(N)nc(CSc3ncccn3)n2)cc1	-132*
C=CCN(CC=C)S(=O)(=O)c1ccc2nc(NC(=O)C3CCCO3)sc2c1 (stereo not drawn)	-89*
CCOc1ccc(C(=O)c2ccc(OCC)c(N)c2)cc1N	-70*
O=C(CCc1ccccc1)NC(c1cccs1)c1cc(Cl)c2cccnc2c1O (stereo not drawn)	88
Cc1ccnc(NCc2cc(C)ccc2O)c1	-69*
O=C(NC1CCCC1)c1ccc([N+](=O)[O-])s1	-153*
COc1cccc(-c2noc(C3CCCN(C(=O)CC(C)(C)C)C3)n2)c1 (stereo not drawn)	-127*
O=C(Nc1ccc(-c2nnco2)cc1)c1ccccc1	-78*
CC1CCCCN1C(=O)CSc1nnc(-c2ccccc2O)o1 (stereo not drawn)	-84*
Cc1nn(-c2ccccc2)c2sc(C(=O)N3CCCCC3)cc12	-68*
O=C(/C=C/Nc1ccc(F)cc1)c1ccc(Br)cc1	-181*
CC(C)(C)c1ccc(NC(=S)NCc2cccs2)cc1	-98*
Cc1ccc(C(=O)Nc2cnc3ccccn3c2=O)cc1	-120*
CCCCCCCn1c2c(c(=N)c3ccccc31)CCC2	79
Cc1cc(C(=O)COC(=O)c2ccc(N)c([N+](=O)[O-])c2)c(C)n1Cc1ccc2c(c1)OCO2	-164*
Cc1c(C(=O)Nc2cccc([N+](=O)[O-])c2)csc1-c1ccccc1	-130*
C=CCc1ccc(OCC(O)COCC)c(OC)c1 (stereo not drawn)	-76*
SMILES	aSyn UTR act
Cc1ncoc1C(=O)Nc1cccc(Cl)c1	-92*
CC1=NN(c2ccc(C)c(C)c2)C(=O)/C1=C\C=C\c1ccc([N+](=O)[O-])o1	78
CC(=O)C(C)Oc1ccc2c3c(c(=O)oc2c1)CCCCC3 (stereo not drawn)	-109*
Cc1nc(C#N)c(N/N=C/c2c(F)cccc2Cl)o1	-62*
O=C(Nc1cccc(S(=O)(=O)N2CCCCC2)c1)c1ccc([N+](=O)[O-])o1	-268*
CS(=O)(=O)Nc1ccc(OCc2ccccc2)cc1	-168*
O=C(Nc1ccc(N2CCCC2)cc1)c1ccc(Cl)cc1Cl	-88*
COc1ccc(-c2c(C)nn(-c3ccccc3)c2N)cc1	-110*
CCCC(=O)N(CCN1CCOCC1)c1nc2c(F)cc(F)cc2s1	-86*
CCc1ccc(CNc2ccc3c(c2)ncn3C(C)(C)C)cc1	-156*
O=C(CNC(=O)c1ccc(F)cc1)c1ccc(Cl)cc1	-168*
O=C(c1cc(COc2c(F)cccc2F)on1)N1CCCCCC1	-99*
C/C(CC(=O)Nc1cc(C)ccn1)=N\NC(=O)COc1cccc(C)c1	-110*
Cn1nnc(NC(=O)c2ccc(C(C)(C)C)cc2)n1	-95*
CCCCNC(=S)N=Nc1c(O)[nH]c2ccccc12	-81*
Cc1cnc(NC(=O)c2cc3c(s2)CCCC3)s1	65
CCCn1cnc2cc(NCc3cccc(OC)c3)ccc21	-141*
Cc1ccc2oc(-c3ccc(C)c(NC(=S)NC(=O)c4cccs4)c3)nc2c1	-193*
COc1cccc2sc(NC(=O)c3ccc(Br)s3)nc12	-146*
Cc1c2ccccc2nc2c(F)c(NC(C)C)c(F)c(F)c12	-106*
c1ccc2nc(-c3ccncc3)ccc2c1	-96*
Nc1ccc(O)c2c(=O)cc(-c3ccccc3Cl)oc12	-100*
Cc1ccc2nc(NC(=O)c3ccc4ncsc4c3)sc2c1	-145*
Cc1cnc(NC(=O)c2cc3c(C)nn(-c4ccccc4)c3s2)s1	-66*
CC(C)(C)C(=O)NC(=S)Nc1ccccc1F	-72*
Brc1ccc(-c2csc(NC3=NCCCCC3)n2)cc1	-138*
Oc1[nH]c2c(Cl)cc(Cl)cc2c1N=NC(=S)NCC1CCCO1 (stereo not drawn)	79
O=C(Nc1nc(-c2cccs2)cs1)c1ccc(Cl)cc1	-88*
CCN(CC)c1ccc(NC(=O)Nc2ccccc2C(F)(F)F)cc1	-80*
Oc1ccc(N=Nc2ccc3c(c2)OCCO3)c(O)c1	62

Source: PubChem (Broad Institute)
